According to PubChem BioAssay AID504692 (The Scripps Research Institute Molecular Screening Center, 2011):
Hit rate of the full screen: of about 340,000 compounds, about 2,000 (0.59%) were called active. Rule as the data show it: active = activation mostly above about 9.5% (no sharp cut-off); inactive = mostly below about 7.6%. Shown is part of a subset that was picked to be rich in actives.

Each molecule was assayed against 5-hydroxytryptamine receptor 5A (Homo sapiens) (UniProt P47898) (assay: activation of human 5-HT5A receptor – cell-based, luminescence, full-deck HTS, counter-screen for OPRM1-OPRD1 heterodimer agonist project, primary screen (AID 504692;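 also: 0% = cells with vehicle only and 100% = reference agonist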)). Conditions: HTR5A agonist assay, at 9.3 µM, active compounds read high.
Chain of 5-hydroxytryptamine receptor 5A (Homo sapiens) (P47898 whole entry, looked up): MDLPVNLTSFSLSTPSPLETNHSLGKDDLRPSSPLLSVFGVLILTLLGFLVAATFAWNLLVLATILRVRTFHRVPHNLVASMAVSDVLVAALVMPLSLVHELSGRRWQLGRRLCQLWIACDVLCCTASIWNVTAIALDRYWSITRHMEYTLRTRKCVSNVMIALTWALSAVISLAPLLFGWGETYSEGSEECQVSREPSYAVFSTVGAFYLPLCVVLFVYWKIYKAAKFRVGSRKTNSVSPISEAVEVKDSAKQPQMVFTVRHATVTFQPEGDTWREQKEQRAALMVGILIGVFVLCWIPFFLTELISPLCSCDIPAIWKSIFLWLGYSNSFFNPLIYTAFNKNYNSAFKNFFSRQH
For `O=C(CSc1ccccc1)Nc1cccc(S(=O)(=O)N2CCCCC2)c1`, the activation was -8.72% (inactive). For `Cc1cccc(OC(=O)c2sc3ncn(C)c(=O)c3c2C)c1`, the activation was -4.42% (inactive). For `Cc1noc(C)c1S(=O)(=O)N(CC(=O)NCc1ccc(Cl)cc1)c1ccc2c(c1)OCO2`, the activation was 1.78% (inactive). With `CCCCNC(=O)CSc1nc2n[nH]c(C)c2c(=N)n1-c1cccc(Cl)c1C` the activation was -2.98% (inactive). `O=C(CCc1c[nH]c2ccccc12)NCCOc1ccccc1` was tested, and the activation was 0.78% (inactive). `CC1(C)Cc2cccc(OCC(N)=O)c2O1` was tested, and the activation was -7.5% (inactive). In the case of `CCOC(=O)c1c(C)[nH]c(C(=O)OCC(=O)N2CCCC2=O)c1C`, the activation is reported as -3.02% (inactive). For `CCOc1ccc(NC(=O)Nc2cc(C)on2)cc1`, the activation was 14.5% (active). In the case of `CC1=C(C)CC2C(=O)N(c3cccc4ccccc34)C(=O)C2C1` (configuration not stated), the activation is reported as 1.96% (inactive). `CCOc1ccc(CN(Cc2ccco2)C(c2cccs2)c2nnnn2C(C)(C)C)cc1` (configuration not stated) was tested, and the activation was -2.19% (inactive). `O=C(C1CCCO1)N1CCN(S(=O)(=O)c2ccc(Br)cc2)CC1` (configuration not stated) was tested, and the activation was 1.59% (inactive). For `CCCOc1cccc(C(=O)Nc2ccccc2C(=O)N2CCN(C)CC2)c1`, the activation was -7.36% (inactive). With `O=C(CC(O)(C(F)(F)F)C(F)(F)F)Nc1ccc(Cl)c(Cl)c1` the activation was 20.1% (active). `CCOc1cc(/C=C2/N=C(c3ccc(C(C)(C)C)cc3)OC2=O)cc(Cl)c1OS(C)(=O)=O` was tested, and the activation was 13.3% (active). For `COC(=O)CSc1nnc(-c2cccnc2)o1`, the activation was 0.3% (inactive). For `COc1ccc(/C=C(\NC(=O)c2ccc(OCC(C)C)cc2)C(=O)OCc2ccco2)cc1`, the activation was -0.73% (inactive). In the case of `COc1ccc(C(C#N)Nc2ccc(C)cc2)cc1` (configuration not stated), the activation is reported as 2.71% (inactive). In the case of `CCOc1ccc(NC(=O)CSc2nncn2C)cc1`, the activation is reported as 2.03% (inactive). With `CCOc1ccc2[nH]c(=O)c(CN(CCCO)C(C)=O)cc2c1` the activation was 4.2% (inactive). With `CC(=O)c1c(C)[nH]c(C(=O)OCC(=O)Nc2c(C)n(C)n(-c3ccccc3)c2=O)c1C` the activation was 1.57% (inactive). For `O=C(CCC(=O)c1cccs1)Nc1nc2ccccc2s1`, the activation was 6.03% (inactive). `O=C(Cc1ncc(C(F)(F)F)cc1Cl)Nc1cccc(Br)c1` was tested, and the activation was -3.41% (inactive). With `OC(CN=c1sc2ccccc2n1CC(O)COc1ccccc1)COc1ccccc1` (configuration not stated) the activation was 7.91% (inactive). In the case of `O=C(Nc1ccc(Cl)cn1)c1ccc2c(c1)OCCO2`, the activation is reported as 1.65% (inactive). In the case of `Cc1ccc(Cn2c(SCC(=O)N/N=C/c3ccccc3OCC(=O)O)nc3ccccc32)cc1`, the activation is reported as 13.2% (active). With `O=C1CC(Cc2ccc(Cl)cc2)C(=O)N1c1cc(Cl)ccn1` (configuration not stated) the activation was 5.44% (inactive). `CN(C)/C=C/C(=O)c1cnc2sccn2c1=O` was tested, and the activation was 0.28% (inactive). For `CCOc1ncccc1C(=O)OCC(=O)N1c2ccccc2CC1C` (configuration not stated), the activation was -1.04% (inactive). With `COc1ccc(S(=O)(=O)N2CCN(CC(=O)N3c4ccccc4CC3C)CC2)cc1OC` (configuration not stated) the activation was 22.4% (active). In the case of `COc1ccccc1C(=O)COC(=O)COc1ccc(C#N)cc1`, the activation is reported as -2.03% (inactive). With `Cc1ccc(CCC(=O)Nc2ncc(Cc3cc(Cl)ccc3Cl)s2)o1` the activation was 17.4% (active). `COc1c(N2CCN(C(=S)Nc3ccccc3F)C(C)C2)c(F)cc2c(=O)c(C(=O)O)cn(C3CC3)c12` (configuration not stated) was tested, and the activation was -0.11% (inactive). With `COc1ccc2oc(=O)cc(-c3cc4ccccc4o3)c2c1` the activation was 10.7% (active). For `COc1ccc(C(=O)NC(=S)Nc2ccccc2N2CCN(S(C)(=O)=O)CC2)cc1OC`, the activation was -1.57% (inactive). `Cc1ccc(CN2CCN(Cc3cn(C)nc3-c3ccccc3)CC2CCO)o1` (configuration not stated) was tested, and the activation was -1.42% (inactive). In the case of `CC(C)(C)OC(=O)CNC(=O)c1[nH]cnc1C(=O)N[C@@H](Cc1ccccc1)C(=O)OCc1ccccc1`, the activation is reported as 9.43% (inactive). For `Cc1ccc2nc(SC(C)C(=O)NCc3ccco3)[nH]c2c1` (configuration not stated), the activation was -4.41% (inactive). `Cc1ccc2nc(N(CCN(C)C)C(=O)C3=COCCO3)sc2c1` was tested, and the activation was -2.68% (inactive). `COc1ccc(S(=O)(=O)NCc2ccc(C(=O)N(C)Cc3ccco3)cc2)cc1` was tested, and the activation was 6.7% (inactive). For `COc1ccc(N)c(C)c1`, the activation was 0.27% (inactive). With `COc1ccc(CCNC(=O)CC2SC(=Nc3cc(C)cc(C)c3)NC2=O)cc1OC` (configuration not stated) the activation was 1.71% (inactive). `CC(NC(=O)c1cc(-c2ccccc2)on1)c1ccccc1` (configuration not stated) was tested, and the activation was 18.9% (active). `O=C(CC1NCCNC1=O)Nc1ccc(Oc2ccccc2)cc1` (configuration not stated) was tested, and the activation was 1.17% (inactive). With `O=C(NCc1ccccc1)C(=O)NCC1OCCN1S(=O)(=O)c1ccc(Br)cc1` (configuration not stated) the activation was 5.82% (inactive). `Cc1cc(-c2ccc(C)c(S(=O)(=O)NCCCN(Cc3ccccc3)C(C)C)c2)on1` was tested, and the activation was -3.67% (inactive). With `CC(CCn1cccn1)NC(=O)CCc1nnc(CCc2ccccc2)o1` (configuration not stated) the activation was 4.98% (inactive). In the case of `CN(C)CCCO/N=C(\c1ccccc1)c1ccncc1`, the activation is reported as 7.85% (inactive). In the case of `CN1c2ccc(C=O)c3c(C=O)ccc(c23)N(C)C1(C)C`, the activation is reported as 20.2% (active). With `CC(OC(=O)CCc1nc(=O)c2ccccc2n1C)C(=O)NCc1ccc2c(c1)OCO2` (configuration not stated) the activation was -4.46% (inactive). With `COC(=O)c1sccc1NC(=O)CSc1ccccc1NS(=O)(=O)c1cc(Cl)ccc1Cl` the activation was 8.27% (inactive). With `Cc1cccc(OCC(=O)Nc2ccccc2F)c1` the activation was 0.76% (inactive). In the case of `Cc1cccc(C)c1OC(=O)CSc1nnc(-c2ccccc2)o1`, the activation is reported as 11% (active). In the case of `COc1ccc2c(c1)SC(C)CC2=O` (configuration not stated), the activation is reported as 10.6% (active). With `COc1cccc(-n2c(SCC(=O)NC3CCCCC3)nc3n[nH]c(C)c3c2=N)c1` the activation was 0.63% (inactive). With `CC1CCN(S(=O)(=O)c2ccc3c(c2)n(C)c(=O)n3C)CC1` the activation was 4.68% (inactive). In the case of `CCc1ccc(C2N3CC4([N+](=O)[O-])CN2CC([N+](=O)[O-])(C3)C4(C)C)cc1` (configuration not stated), the activation is reported as 2.6% (inactive). In the case of `Cc1ccc(C(=O)NC2CCN(C(=O)Nc3ccc(F)cc3)CC2)cc1`, the activation is reported as 4.38% (inactive).
